Nrf2 ARE act: qHTS of Nrf2 Activators; AREc32 ARE-luciferase reporter (MCF7-derived line), luminescence, 24 h; Potency, µM (top dose mostly 46.1 µM), inactives show at the highest dose activation, actives largely listed as activators; 410,000 compounds, 0.31% hits; also: potency is read from the fitted curve at half-maximal effect; % of control where 0% means no effect; nearly all actives have a fitted effect of over 65% in size
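Reporter line AREc32 (ARE-Fluc), seeded overnight in OPTI-MEM with 5% FBS; compound pin-transferred, 24 hr at 37 deg C, 5% CO2; luminescent read-out.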
miR-21 act: qHTS Assay for Modulators of miRNAs and/orActivators of miR-21; HeLa miR-21 FLuc reporter, luciferase, 48 h; Potency, µM (series often up to 38.3 µM), for the others: at the top dose activity change, positive = activation, hits mostly activators; 340,000 tested, under 10 active; AID 2288, 2010;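 also: % of control where 0% means no effect; miR-21 action dims this reporter so a rising signal means less miR-21 action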
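Compounds were titrated across several concentrations (up to approximately 40 uM) and incubated 48 hours with HeLa miR-21-FLuc reporter cells (miR-21 target sequence downstream of FLuc, endogenous miR-21). Readout was firefly luciferase luminescence after lytic detection reagent.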
A549 tox: Nrf2 qHTS screen for inhibitors: counterscreen for cytotoxicity. 390,000 compounds, 0.16% hits. A549 ARE-Fluc cells, CellTiter-Fluor viability, 18-24 h. Potency, µM (series often up to 46 µM), inactives show at the top dose activity change, negative = cytotoxicity, usual class: inhibitors; also: potency is read from the fitted curve at half-maximal effect; % is scaled to controls: 0 for no effect and ±100 for the full control effect
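A549 ARE_Fluc cells in 5% FBS OPTI-MEM were exposed to compounds in concentration-response for 18-24 h at 37 deg C. Viability was read by CellTiter-Fluor fluorescence (Ex 405/Em 525) after 30 min, before the luciferase read.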
GALK inhibitor: qHTS Assay for Inhibitors of Human Galactokinase (GALK). P51570. Purified GALK, Kinase-Glo residual ATP luminescence. Potency, µM (top dose mostly 57.5 µM), for the others: top-dose activity change, negative = inhibition, usual class: inhibitors. 270,000 compounds, 0.007% hits; also: potency is read from the fitted curve at half-maximal effect; % is scaled to controls: 0 for no effect and ±100 for the full control effect
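Human GALK (5 nM) with 35 uM ATP and 100 uM galactose in 20 mM HEPES pH 8.0, 5 mM MgCl2, 60 mM NaCl, 1 mM DTT, 0.01% BSA. After 1 h at room temperature, leftover ATP was read by Kinase-Glo Plus luminescence.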
Nrf2 inh: Nrf2 qHTS screen for inhibitors. 360,000 compounds, 2.1% hits. Potency, µM (top dose mostly 46 µM), without a hit: at the top dose activity change, negative = inhibition, actives largely listed as inhibitors. A549 ARE-Fluc reporter, luciferase luminescence, 18-24 h; also: potency is read from the fitted curve at half-maximal effect; % is scaled to controls: 0 for no effect and ±100 for the full control effect; nearly all actives have a fitted effect of over 60% in size
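Cells were seeded and rested 2 h, then exposed to compounds for 18-24 h. CellTiter-Fluor was read first as a viability measure. BugLite was added 15 min before the final luminescent read of ARE-luciferase activity in A549 cells.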
PI4K2A block: qHTS for small molecular inhibitors of PI4K2A; purified PI4K2A, ADP-Glo luminescence, 1 h; active compounds read low; activity change, negative = inhibition, % at 76.9 µM; Phosphatidylinositol 4-kinase type 2-alpha (Homo sapiens), Q9BTU6; 420,000 compounds, 0.13% hits; AID 1346378, 2018; in the data active = activity change below about -50%; inconclusive = mostly about -30% to -49%;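 also: -100% = wells without enzyme as full effect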
Target sequence (Q9BTU6 whole entry, looked up): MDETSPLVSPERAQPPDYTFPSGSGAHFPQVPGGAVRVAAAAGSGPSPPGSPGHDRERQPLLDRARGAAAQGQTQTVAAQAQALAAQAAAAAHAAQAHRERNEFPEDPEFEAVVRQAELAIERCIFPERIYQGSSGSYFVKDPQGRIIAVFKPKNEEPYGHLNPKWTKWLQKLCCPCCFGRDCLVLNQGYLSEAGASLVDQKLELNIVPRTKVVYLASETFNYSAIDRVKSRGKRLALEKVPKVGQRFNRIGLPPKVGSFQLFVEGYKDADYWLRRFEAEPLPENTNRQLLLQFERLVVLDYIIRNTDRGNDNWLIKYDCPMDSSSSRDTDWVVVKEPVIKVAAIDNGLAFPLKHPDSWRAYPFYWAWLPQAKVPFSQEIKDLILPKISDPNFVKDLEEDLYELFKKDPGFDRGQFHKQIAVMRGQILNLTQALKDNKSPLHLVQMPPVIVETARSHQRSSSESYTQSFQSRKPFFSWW
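ADP-Glo luminescence measured ADP generated by PI4K2A enzyme (4 ug/mL before mixing) with 1.2 mM PI substrate (pre-mix) and 300 microM ATP (pre-mix). Tris pH7.5 buffer with MgCl2, Triton X-100; 1 h reaction at ambient temperature.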
Active calls of the source: *. In the library only some 2.2% were active in any assay of this set; here they are far more common. Unless noted, calls follow the shape of the dose curve; as a rule, active = well fitted curve in the direction sought with a large enough effect; inconclusive = small, poorly fitted or top-dose-only effect, or another doubt; inactive = no such curve, though single readings can be large; an effect the other way counts as inactive or inconclusive.

`O=c1c2c3nc4ccccc4nc3n(/N=C/c3ccco3)c2ncn1CCC1=CCCCC1` gave Nrf2 ARE act 0%, miR-21 act 1%, A549 tox -10%, GALK inhibitor 1%, Nrf2 inh -4% and PI4K2A block -16.
`O=C(N/N=C/c1ccccn1)c1ccc(Cl)cc1` gave Nrf2 ARE act 8%, miR-21 act -45%, A549 tox inconclusive, GALK inhibitor 7%, Nrf2 inh inconclusive and PI4K2A block 1.
O=[N+]([O-])c1ccc(C[n+]2ccc(Cc3ccccc3)cc2)cc1 was read as Nrf2 ARE act 0%, miR-21 act 29%, A549 tox 1%, GALK inhibitor 1%, Nrf2 inh inconclusive and PI4K2A block -12.
For O=C(CSc1nnc(NC(=O)c2ccccc2)s1)NCc1ccco1 the results were Nrf2 ARE act 4.5µM*, miR-21 act -27%, A549 tox -3%, GALK inhibitor 7%, Nrf2 inh 10% and PI4K2A block -3.
Screening Cc1cc(C)c(C(=O)/C=C/C=C/c2ccccc2)c(=O)[nH]1 returned Nrf2 ARE act inconclusive, miR-21 act -17%, A549 tox 1%, GALK inhibitor 1%, Nrf2 inh 0% and PI4K2A block 3.
For CCOC(=O)c1c(C)[nH]c(C=O)c1Cc1cccc(Cl)c1 the results were Nrf2 ARE act 0%, miR-21 act 26%, A549 tox inconclusive, GALK inhibitor -3%, Nrf2 inh 26µM* and PI4K2A block -10.
NS(=O)(=O)c1ccc(CCNC(=O)c2ccc([N+](=O)[O-])s2)cc1 was read as Nrf2 ARE act 4%, miR-21 act 13%, A549 tox inconclusive, GALK inhibitor 5%, Nrf2 inh 9.2µM* and PI4K2A block -4.
`COCCCNC(=O)Cc1c(C)c2cc3c(cc2oc1=O)OC(C)(C)CC3` gave Nrf2 ARE act 0%, miR-21 act 9%, A549 tox -6%, GALK inhibitor -4%, Nrf2 inh -24% and PI4K2A block -1.
`Cc1ccc(C)c(N2CCN(C(=O)C3CCN(C(=O)c4cc5sccc5n4C)CC3)CC2)c1` gave Nrf2 ARE act 0%, miR-21 act inconclusive, A549 tox inconclusive, Nrf2 inh 21µM* and PI4K2A block -1.
For Cc1ccccc1N1CCN(c2ncnc3c2cnn3Cc2ccc(Cl)cc2)CC1 the results were Nrf2 ARE act 8%, miR-21 act 14%, A549 tox -6%, GALK inhibitor -3%, Nrf2 inh 18µM* and PI4K2A block 3.
Cc1nn(C)c(C)c1NC(=O)COc1ccc(F)cc1Br was read as Nrf2 ARE act 0%, A549 tox 1%, Nrf2 inh 23µM* and PI4K2A block 0.
Screening Oc1cccc(C(Nc2nccs2)c2ccc3cccnc3c2O)c1 (stereo not drawn) returned Nrf2 ARE act 0%, miR-21 act 19%, A549 tox -23%, GALK inhibitor -2%, Nrf2 inh 16µM* and PI4K2A block 2.
Screening COc1cccc(C2c3c(ncn(CCCN4CCOCC4)c3=N)Oc3ccc4ccccc4c32)c1 (stereo not drawn) returned A549 tox 15µM* and Nrf2 inh -125%.
For COc1ccc2c(c1)-c1c(ssc1=S)C(C)(C)N2C(=O)CSC1=NCCS1 the results were Nrf2 ARE act 0%, miR-21 act 17%, A549 tox -17%, GALK inhibitor 0%, Nrf2 inh inconclusive and PI4K2A block -20.
`O=C(OCC#CCSc1nnc(-c2cccc3ccccc23)o1)c1sc2ccccc2c1Cl` gave A549 tox 0% and Nrf2 inh 1%.
Screening CC(C)CCNC(=O)[C@H]1COC(O)([C@H](Cc2ccccc2)NC(=O)[C@@H](NC(=O)OCc2ccccc2)C(C)C)CN1C (stereo partly drawn) returned PI4K2A block 2.
For COc1ccc(C(C(=O)N(C)C2CCCC2)N(Cc2ccc(F)cc2)C(=O)c2cc(C)on2)cc1OC (stereo not drawn) the results were PI4K2A block 4.
Cc1occc1C(=O)O/N=C(\N)c1ccc(Cl)cc1 was read as Nrf2 ARE act 6.3µM*, miR-21 act -41%, A549 tox 3%, Nrf2 inh inconclusive and PI4K2A block 1.

Bioassay records deposited in PubChem BioAssay by National Center for Advancing Translational Sciences (NCATS).
